Laboratory results reported in PubChem BioAssay AID1985 (Southern Research Specialized Biocontainment Screening …, 2009).
In all, about 2,300 compounds went through this assay and about 1,000 (43%) were called active. No rule for the calls is given here. So high a share suggests a set chosen from earlier hits. Some of the results follow. A call without a number means that no potency is given here. Potency and affinity values are given separately.

Test: PhoP regulon inhibitor project modified counter assay, GFP fluorescence readout, dose response (AID 1985)
Settings: S. Typhi, 4 h; series mostly up to 150 µM

Row | SMILES | outcome
1 | COCCN1CC(=O)N2C(c3cccc(OC)c3)c3[nH]c4ccccc4c3C[C@H]2C1=O (stereo partly drawn) | inactive
2 | Cc1ccc2c(c1)C1CN(C)CCC1N2C(=O)COc1ccccc1F (stereo not drawn) | inactive
3 | CCOC(=O)c1cc(-c2ccc(F)cc2)n(CCC(=O)NC2CCN(Cc3ccccc3)CC2)c1C | inactive
4 | c1ccc(CN2CCC(Nc3nc(-c4ccccc4)nc4ccccc34)CC2)cc1 | inactive
5 | c1ccc(CN2CCC(N3CCN(Cc4ccc5c(c4)OCO5)CC3)CC2)cc1 | inactive
6 | c1ccc(CN2CCC(Nc3nc(-c4cccs4)nc4ccccc34)CC2)cc1 | inactive
7 | Cc1ccccc1C(=O)c1cccn1CC(=O)NCCC1=CCCCC1 | inactive
8 | Cc1cc2ccccc2c(=O)n1CC(=O)NCCC1=CCCCC1 | inactive
9 | Clc1ccc(OCc2nc(-c3ccc(Br)o3)no2)cc1 | inactive
10 | CN1CCN(c2ccccc2NC(=O)c2cc3c(s2)-c2ccccc2OC3)CC1 | inactive
11 | NCC/C=C1/c2ccccc2CSc2ccccc21 | inactive
12 | c1ccc2c(Nc3nnc(-c4ccncc4)s3)cccc2c1 | inactive
13 | O=C(Nc1ccc(N2CCOCC2)cc1)c1ccc(S(=O)(=O)NCc2ccco2)cc1 | inactive
14 | CCc1cccc(NC(=O)CSC2=NS(=O)(=O)c3ccccc32)c1 | inactive
15 | O=C(CNC(=O)Cn1ccc2ccccc2c1=O)NCCCN1CCCCCC1 | inactive
16 | O=C1CCCN1CCC1CCN(C2CC(=O)N(c3ccc(Cl)cc3)C2=O)CC1 (stereo not drawn) | inactive
17 | CC(NCC(O)COCCC12CC3CC(CC(C3)C1)C2)c1ccccc1 (stereo not drawn) | inactive
18 | CS(=O)(=O)c1cnc2c(-c3ccsc3)cnn2c1N | inactive
19 | O=C(CCSCc1ccccc1F)NCc1cccs1 | inactive
20 | CC(OC(=O)Cc1coc2cc3c(cc12)CCC3)C(=O)NCc1ccc2c(c1)OCO2 (stereo not drawn) | inactive
21 | COc1cc2[nH]c(=S)n(CC3CCCO3)c(=O)c2cc1OC (stereo not drawn) | inactive
22 | Cc1ccc(NC2OC(CO)C(O)C(O)C2O)cc1 (stereo not drawn) | inactive
23 | Cc1cn([C@H]2C[C@H](N=[N+]=[N-])[C@@H](CO)O2)c(=O)[nH]c1=O | inactive
24 | O=C(COC(=O)CNC(=O)c1ccccc1)Nc1ccc(F)c([N+](=O)[O-])c1 | inactive

Row | SMILES | outcome
25 | Cc1[nH]nc2c1C(c1ccc(-c3ccccc3C#N)o1)C(C#N)=C(N)O2 (stereo not drawn) | inactive
26 | O=C(NCc1cccs1)C(=O)NCC(c1ccco1)N1CCN(c2ccc(F)cc2)CC1 (stereo not drawn) | inactive
27 | CCCN(CCC)CC(=O)Nc1cccc2c1OCO2 | inactive
28 | O=C(/C=C/c1ccccc1)NNC(=O)c1ccco1 | inactive
29 | O=C(/C=C/c1ccco1)NC(=S)Nc1cccc(-c2nc3ccccc3o2)c1 | inactive
30 | CC(=O)c1cccc(NC(=S)NNC(=O)c2ccco2)c1 | inactive
31 | O=C(NC(=S)Nc1c(F)cc(F)cc1Br)c1ccc2c(c1)OCCO2 | inactive
32 | c1csc(-n2nc3ccccc3n2)c1 | inactive
33 | CC1Cc2ccccc2N1C(=O)CN1C(=O)C(=O)N(Cc2ccccc2)C1=O (stereo not drawn) | inactive
34 | CC(C)(C)SCCNC(=O)c1ccccc1 | inactive
35 | CCOc1ccc(-c2c[n+]3c(n2-c2ccccc2)CCCCC3)cc1 | inactive
36 | COCCCNc1c2c(nc3nnnn13)CCCC2 | inactive
37 | CC(C)(C)c1ccc(OCCNC(=S)Nc2ccccc2)cc1 | inactive
38 | O=C(NCCCNc1ccnc2cc(Cl)ccc12)c1ccccc1F | inactive
39 | C#CCOC(=O)c1ccccc1C(=O)OCC#C | inactive
40 | C=CCNc1nc(-c2ccccc2)nc(-n2ccnc2)n1 | inactive
41 | CC(Sc1nc2ccccc2o1)C(=O)O (stereo not drawn) | inactive
42 | O=C(CSc1nc2ccccc2o1)c1cc2ccccc2oc1=O | inactive
43 | CN(CCO)CC(O)Cn1cnc2c1c(=O)n(C)c(=O)n2C (stereo not drawn) (tested in a mixture with another compound) | inactive
44 | Cc1ccc(N2CC(C(=O)OCc3ccccc3F)CC2=O)cc1 (stereo not drawn) | inactive
45 | Cc1cc2oc(=O)cc(CN3CCN(C/C=C/c4ccccc4)CC3)c2cc1O | inactive
46 | O=C(O)/C=C/c1cn(-c2ccccc2)nc1-c1cc2ccccc2oc1=O | inactive
47 | Oc1c(Br)cc(Br)cc1Oc1ccc(Br)cc1Br | inactive
48 | Oc1c(Br)cc(Br)cc1C=Nc1cccc2ncccc12 | inactive

Row | SMILES | outcome
49 | Cc1cccc(N/N=C/c2ccc(O)c(O)c2O)c1 | inactive
50 | Cc1cc(C)nc(NS(=O)(=O)c2ccc(N3C(=O)C4CC=C(Cl)CC4C3=O)cc2)n1 (stereo not drawn) | inactive
51 | Cc1cc(C)cc(NC(=O)C(Sc2nnc(C)c(=O)[nH]2)c2ccccc2)c1 (stereo not drawn) | inactive
52 | Cc1c(C)n(C)c2ccc(C(=O)NCc3cccs3)cc12 | inactive
53 | Cc1cccc2cc(C(c3nnnn3Cc3ccccc3)N3CCN(C)CC3)c(=O)[nH]c12 (stereo not drawn) | inactive
54 | CCCCc1ccc2[nH]cc(CCN)c2c1 | inactive
55 | CCN(CC)C(=O)CNC(=O)Cc1ccc(Cl)cc1 | inactive
56 | S=C1SCN(Cc2cccnc2)CN1Cc1cccnc1 | inactive
57 | Cc1nc2nc(COc3ccccc3)nn2c(C)c1Cl | inactive
58 | O=C(Nc1ccc(Nc2ccncc2)cc1)c1ccc([N+](=O)[O-])cc1 | inactive
59 | Cc1cc2oc(C(=O)NCc3ccncc3)c(C)c2cc1C | inactive
60 | CC(=O)Nc1cccc(NS(=O)(=O)Cc2ccc(Cl)cc2)c1 | inactive
61 | O=C(Nc1ccc(N2CCOCC2)c(Cl)c1)c1ccccc1F | inactive
62 | COc1ccc2c(c1)CC1(CN2C)C(=O)NC(=O)N(CCc2ccccc2)C1=O (stereo not drawn) | inactive
63 | Cc1ccc(C(=O)O)cc1N=Cc1cc(Br)cc(Br)c1O | inactive
64 | Nc1ccc(S(=O)(=O)c2ccc(N)cc2)cc1 | inactive
65 | Nc1nonc1-n1nnc(C(=O)N/N=C/c2ccccc2O)c1CN1CCCC1 | inactive
66 | O=C(N/N=C/c1cccnc1)c1cccc(Cl)c1 | inactive
67 | Nc1cc(=O)[nH]c(=S)n1-c1cccc(C(F)(F)F)c1 | inactive
68 | O=C1c2[nH]nc(-c3ccccc3O)c2C(c2ccc(F)cc2)N1CC1CCCO1 (stereo not drawn) | inactive
69 | C=CCNC(=O)NC(=O)COC(=O)/C(C#N)=C/c1ccc(OC)cc1 | inactive
70 | N#CCCn1ncc2ccccc21 | inactive
71 | Cc1c(C)c2ccc(OC(C)C(=O)N[C@@H](Cc3c[nH]c4ccccc34)C(=O)O)c(C)c2oc1=O (stereo partly drawn) | inactive
72 | Cc1ccc(N=Cc2cc(Br)cc(Cl)c2O)cc1 | inactive

Row | SMILES | outcome
73 | COc1ccc(/C=N/NC(=O)c2cccnc2)cc1 | inactive
74 | CCN(CC)Cc1c(C(=O)N/N=C/c2cccc3ccccc23)nnn1-c1nonc1N | inactive
75 | Cc1cc(C(=O)Cn2cncn2)c(C)n1CCc1ccc(F)cc1 | inactive
76 | O=C(CCN1CCOCC1)Nc1ccccc1 | inactive
77 | COc1ccc(Cl)cc1NC(=O)CCN1CCOCC1 | inactive
78 | CCCNC(=O)COc1ncnc2sc(C)c(C)c12 | inactive
79 | Cc1cc(C)cc(N(C(=O)CNC(=O)c2cccs2)C(C(=O)NC2CCCC2)c2cccnc2)c1 (stereo not drawn) | inactive
80 | Cc1c(C2(O)C(=O)Nc3ccc(F)cc32)c(=O)n(-c2ccccc2)n1C (stereo not drawn) | inactive
81 | C=CCOC(=O)C1=C(C)NC2(O)c3ccccc3C(=O)C12O (stereo not drawn) | inactive
82 | N#C/C(=C\c1ccc(O)c(O)c1)C(=O)NCc1ccccc1 | inactive
83 | CCc1nn(CCCN2CCN(c3cccc(Cl)c3)CC2)c(=O)n1CCOc1ccccc1 | inactive
84 | CC1CCN(CCCCOc2ccc(Cl)cc2)CC1 | inactive
85 | Cn1c(CN2CCCC2)nc2cc(NC(=O)COc3ccc(Cl)cc3)ccc21 | inactive
86 | Cc1c(C)n(C)c2ccc(C(=O)NCCCN3CCCC3)cc12 | inactive
87 | Cc1ccc(-c2nnc3sc(-c4ccncc4)nn23)cc1 | inactive
88 | COc1ccc(C2C(C(=O)N3CCC4(CC3)OCCO4)CC(=O)N2c2ccc(OC)cc2)cc1 (stereo not drawn) | inactive
89 | O=C(c1ccc2c(c1)[nH]c(=S)n1c3ccccc3nc21)N1CCN(c2cccc(Cl)c2)CC1 | inactive
90 | COC(=O)Cc1ccc(NC(=S)NCc2ccc(Cl)cc2)cc1 | inactive
91 | COc1cc(NS(=O)(=O)c2ccc(NC(=S)Nc3ccccc3)cc2)nc(OC)n1 | inactive
92 | CCNC(=S)Nc1cccc(S(=O)(=O)Nc2ccccc2OC)c1 | inactive
93 | Cc1ccc(C)c(SCC(=O)Nc2ccc(S(=O)(=O)Nc3ncccn3)cc2)c1 | inactive
94 | O=S(=O)(Nc1ncccn1)c1ccc(NC(=S)Nc2ccccc2Cl)cc1 | inactive
95 | NC(N)=NC(N)=Nc1cccc2ccccc12 | inactive
96 | CCNC(=O)c1ccc(C2SCC(=O)N2CCc2ccccc2)cc1 (stereo not drawn) | inactive

Row | SMILES | outcome
97 | COc1ccc(NC(=O)CN(C)S(=O)(=O)c2ccc(Cl)cc2)cc1Cl | inactive
98 | COc1cccc(NC(=O)COC(=O)Cc2ccccc2[N+](=O)[O-])c1 | inactive
99 | Oc1ccccc1N=Cc1c(O)ccc2oc3c(c12)CCCC3 | inactive
100 | CC(=O)NCc1ccc(C(=O)CSc2nnc(-c3ccncc3)n2Cc2ccccc2)o1 | inactive
101 | Cc1[nH]c2ccccc2c1/C=N/Nc1nc2ccccc2[nH]1 | inactive
102 | O=C(CN(CCc1ccccc1)C(=O)CNS(=O)(=O)c1ccc(F)cc1)NCC1CCCO1 (stereo not drawn) | inactive
103 | COc1ccc(/C=N/NC(=O)c2ccc3c(c2)OCO3)cc1 | inactive
104 | OCn1ncn(-c2ccccc2)c1=S | inactive
105 | CCN(CC)/C(N)=N/c1nc(C)cc(C)n1 | inactive
106 | c1ccc(-c2nnc(-c3c[nH]c4ccccc34)nc2-c2ccccc2)cc1 | inactive
107 | COC(=O)c1ccc(S(=O)(=O)N2CCC(c3nc4ccccc4o3)CC2)cc1 | inactive
108 | Cc1cc(N2CCN(C3CCCCC3)CC2)nc2cccc(O)c12 | inactive
109 | O=C(CN1C2=NCCCN2c2ccccc21)c1ccc([N+](=O)[O-])cc1 | inactive
110 | O=C(CN1C2=NCCCN2c2ccccc21)c1ccc2c(c1)OCO2 | inactive
111 | CC(C)N=C1NN=C(c2ccc(F)cc2)CS1 | inactive
112 | Cc1cccn2c(=O)c3cc(C(=O)NCC4CCCO4)c(=N)n(C4CCCC4)c3nc12 (stereo not drawn) | inactive
113 | COc1ccc(Cn2c(=N)c(C(=O)NCC3CCCO3)cc3c(=O)n4ccccc4nc32)cc1 (stereo not drawn) | inactive
114 | COc1ccc(Nc2nc(NCC3CCCO3)c3ccccc3n2)c(OC)c1 (stereo not drawn) | inactive
115 | COc1ccc(Nc2nnc(SCC3CCCO3)s2)cc1 (stereo not drawn) | inactive
116 | COc1ccccc1Nc1nc(NCC2CCCO2)c2ccccc2n1 (stereo not drawn) | inactive
117 | Cn1cc(S(=O)(=O)NCC2CCCO2)c(=O)n(C)c1=O (stereo not drawn) | inactive
118 | COc1ccc(CCn2c(=N)c(C(=O)NCC3CCCO3)cc3c(=O)n4ccccc4nc32)cc1 (stereo not drawn) | inactive
